The assay concerns VDR:RXRa (NR concentration 270 nM, RXRa partner concentration 90 nM). The assay can be described thus: PBM binding z-score (relative to random genomic background probes); higher = stronger binding; sequences stand for … in GC…GCGATTGACAGCGTAGAATGAAGG
How it is done: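 Protein-binding microarray (Agilent 4x180K custom design, double-stranded 60-nt probes: 5' GC cap, 34-nt variable region, 24-nt constant primer region; full probe sequence given). Purified or IVT nuclear receptor:RXRα heterodimers (3:1 NR:RXRα, mostly 270:90 nM) or homodimers were incubated for 1 h in PBS with 2% milk and no ligand, then detected with Alexa488 antibodies. Fluorescence from o1-orientation probes (~5 replicates averaged) was converted to z-scores against 500 random hg19 background probes. Variable regions are seed direct-repeat (DR0–DR5) sites, all their single-nucleotide variants and half-site ablations.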
GCGACTGGGGCATCAGCAGTTTACCATAACTTAA: the PBM binding z-score was -0.0228.
Under TGTCAAACTTCAAAGGTAACGTAAGTATCCACAC stands 0.41; under ATCTCTAGGTAACAAGTTCAGTGAGAGAGAGGAC, 2.22.
In the case of ATCTCTAGGTGAAGATAGTTCAGTGAATGCAAAT it was 0.849.
In the case of CCAGACAGCTGAAAGGTAACTCAGTCTGGTACGC it was -0.0821; in that of GATACAGGGTCAGCTAGAGGCCAGTGTATGGAAA, 3.43; in that of CTCGAAAGGTCGGTTGCGGTGAGTATACGGATAA, 1.11.
ACTATTAGTTGAGTCGAGGGCAACCGATAGGTTG came in with a PBM binding z-score of 0.728.
Under CCTAGTAGGTCAGGAGGTCACACACCGGATATGA stands 4.92.
In the case of CCTACTGGGCCAGGAAAGGTCATTGATTCAGTGA it was 3.53.
Under TCTATTAGTTGAAGGTCAACCGACGAGTCCGTTT stands 3.85; under CCTTACCGGTCACTCCAGGTTATAGCATCGGAGT, 1.46.
For the sequence TAGCCTAGGTCAGGTCGGGCCAGTATACGCTATA, the PBM binding z-score was 1.03.
Under CAAGCTAGGTCACCGGAAGGTCAAAGTCCGCATG stands 6.18; under CATACGGGGTCAGCTAGGCCAGAGTAGGGACGGC, 6; under CCTGCTAGGTCGTGGTCAGCTAATCTACAGTATG, -0.0552.
In the case of TCTCCTAGGTCAGTTGGTCAGCTAACGAGCTGCC it was 0.839; in that of CGTCAAAGATCAACTAAGGTAACGTAAAGCACGC, 0.78; in that of AGTACAGGGTCACTAGGCCAGAGTAGGTACGAAT, 3.83.
For the sequence ACTATTAGTTGACTTAGGGCAAGCGATACGACGC, the PBM binding z-score was 0.174.
Under TCATATAGGTACATGCTAGGTGAAAGTCCGATCT stands 0.884; under TAGCCTAGGTCCTGCGGGCCAGTATAGTGTCGGC, -1.05.
Under TCTTGAAGATCAATAGAGGTTAAGAAAGTGCGCT stands 1.92; under AAAACGAGGGCAATGAGTTGATAGCACGGGTGGC, 5.46.
Under GCGGACAGGTGAAACGCAGGTAACTCAGGGTGGC stands -0.55; under AGTACGAGGGCACGCTGAGTTGATAGCAGAGTAG, 2.29; under AGAACGAGGGCAATGAGTGGATAGCACGGGTGGC, 1.49.
The sequence TCTGCTAGGTCAGTTTGTCAGCTAACGAGCTGCC returned a PBM binding z-score of 0.205.
Under CGAACTAAGTCAAGGACAGTGAATCTCCGCACGC stands -0.36.
In the case of CGAACGAGGGCATGAGCTGATAGCAAATGCCGAT it was 0.355.
Under TTACCAAGGGGAGCTGAGGTCGTTGATCCAACTC stands 2.08; under TCTGCTAGGTCAGTTGGTCCGCTAACGAGCTGCC, 0.677; under ACAGACAGGTGATGAAGGTAACTCATGCTATCAT, 0.111.
On to CCTACTAGGCCATTCAGAGGTCATTGATCATATG, for which the PBM binding z-score is 4.33.
Under ATATGTAGGTTAAGGCTCATTCAGGTTGGTTCGC stands 0.395; under CTCGCAAGGTCGTGCTCAGGTGAGTATACCAAAC, 2.24.
AGAACGAGGGCACGCTGAGTTGATGGCAGAGTAG came in with a PBM binding z-score of 1.86.
The sequence CAAACTAGGTCACGATAGGTCAAAGTCGAATGAC registered a PBM binding z-score of 5.51.
In the case of AGAACGAGGGCAATGAGTAGATAGCACGGGTGGC it was 1.15; in that of AGTCAAAGTTCAAGACGAGGTAACGTAAAGCACG, 4.07.
